TSHR ag: agonists of human thyroid stimulating hormone receptor. HEK293-CNG-TSHR cells (CNG channel as cAMP sensor), membrane potential dye, cAMP. Potency, µM (series often up to 57.1 µM), without a hit: at the top dose activation, actives largely listed as activators. 0.48% of 73,000 active. AID 926; active = well fitted activation curve with a large enough effect in the main read-out, with a control signal flat, not every such curve was filed as active; inconclusive = small, poorly fitted or top-dose-only effect, or a change in a side signal; inactive = no such curve, though single readings can be large or run the other way; % of control where 0% means no effect;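 also: the control signal comes from parental cells without the receptor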
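HEK 293 cells stably expressing TSHR and a modified CNG channel, with CNG-only parental cells as counterscreen, were preloaded 60 min at room temperature with membrane potential dye containing 100 uM RO 20-1724. Compound exposure was 30 min, and depolarization was read as fluorescence at 590 nm.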
GBA mod: human lysosomal glucosylceramidase modulation | P04062 | purified enzyme, resorufin glucoside fluorescence (screen aimed at inhibitors), 20 min | Potency, µM | 1.1% of 48,000 active; in the data active = potency below about 15 µM; inconclusive = mostly about 16 µM to 33 µM;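 also: the screen sought inhibitors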
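Normal human glucocerebrosidase (0.2 nM final) was assayed with resorufin β-D-glucopyranoside (30 uM final) in 50mM citric acid/KH2PO4, 10mM sodium taurocholate, 0.01% tween-20, pH 5.9. Compounds were titrated; fluorescence (Ex 548, Em 600) read after 20 min at RT.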
HEK293 cAMP ctrl: raises cAMP in parental HEK293 cells, TSHR agonist counter-screen | Potency, µM (series often up to 57.1 µM), for the others: at the top dose activation, usual class: activators | parental HEK293 CNG cAMP sensor, membrane potential fluorescence | AID 938 | 2.5% of 73,000 active; also: % of control where 0% means no effect; nearly all actives have a fitted effect of over 55% in size
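Parental HEK 293 cells stably expressing a modified CNG channel (no TSHR) report cAMP rise as membrane depolarization. Membrane potential dye with 100 uM RO 20-1724 was loaded for 60 min at room temperature, then compound added for 30 min; fluorescence read at 590 nm.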
ERK AVP inh: vasopressin-driven ERK pathway inhibition; HEK293-V1b, vasopressin-stimulated pERK AlphaScreen; Potency, µM (titrated, usually from 57.5 µM), inactives show top-dose activity, negative = inhibition, actives largely listed as inhibitors; 0.99% of 72,000 active; AID 995; also: % is scaled to controls: 0 for no effect and ±100 for the full control effect; nearly all actives have a fitted effect of over 55% in size
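qHTS, compounds titrated on V1b-expressing HEK293 cells. Preincubation 30 min at 37C, vasopressin 25 nM for 5 min, lysis 10 min, bead incubation 5 hr at room temperature.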
Caspase-1 inhib: blocks human caspase-1 allosterically or competitively; Caspase-1 enzyme, Ac-WEHD-AFC fluorogenic rate; 0.03% of 75,000 active; P29466; Potency, µM (highest dose often 57.5 µM), inactives show at the top dose activity change, negative = inhibition, most hits filed as inhibitors;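 also: plate controls were vehicle for no effect and no substrate for full effect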
Casp7 inh: allosteric or competitive inhibitors of human caspase-7; P55210; recombinant caspase-7, Ac-DEVD-AFC fluorescence rate; Potency, µM (top dose mostly 57.5 µM), without a hit: top-dose activity change, negative = inhibition, most hits filed as inhibitors; 0.02% of 75,000 active; AID 889; active = well fitted inhibition curve with a large enough effect in the main read-out, with a control signal flat, not every such curve was filed as active; inconclusive = small, poorly fitted or top-dose-only effect, or a change in a side signal; also: % of control where 0% means no effect
The depositor's hits bear a star; [ ] = another dose, or the depositor's remark. Sampled rows, rich in hits. Any-hit rate of the full collection: about 4.5%. Unless noted, calls follow the shape of the dose curve; as a rule, active = well fitted curve in the direction sought with a large enough effect; inconclusive = small, poorly fitted or top-dose-only effect, or another doubt; inactive = no such curve, though single readings can be large; an effect the other way counts as inactive or inconclusive. Potency is read from the fitted curve at half-maximal effect.

For O=C1CN2C(=Nc3ccc(Cl)cc3C2c2ccccc2)CN1 (stereo not given) the results were TSHR ag 2%, GBA mod 1.3*, HEK293 cAMP ctrl 27%, ERK AVP inh -11%, Caspase-1 inhib -2% and Casp7 inh -3%.
Screening C=CC[C@@H]1C=C[C@H](Oc2ccc(C)cc2)[C@H](COC(=O)NCc2cccc3ccccc23)O1 returned TSHR ag 9%[11.4 µM], HEK293 cAMP ctrl 7%[11.4 µM], ERK AVP inh 21%[11.5 µM], Caspase-1 inhib -3%[11.5 µM] and Casp7 inh 0%[11.5 µM].
Screening O=C(NC1CCCCC1)C(c1cccs1)N(CC1CCCO1)C(=O)c1csnn1 (stereo not given) returned TSHR ag inconclusive, GBA mod >77, HEK293 cAMP ctrl inconclusive, ERK AVP inh -14%, Caspase-1 inhib -1% and Casp7 inh 1%.
Screening O=C(COc1ccc(Cl)cc1)Nc1nc(-c2cccs2)cs1 returned TSHR ag inconclusive, GBA mod >77, HEK293 cAMP ctrl 25µM*, ERK AVP inh 25µM*, Caspase-1 inhib 0% and Casp7 inh -2%.
`O=C(NCc1ccc(Cl)cc1Cl)c1ccccn1` gave TSHR ag inconclusive, GBA mod >77, HEK293 cAMP ctrl 25µM*, ERK AVP inh -3%, Caspase-1 inhib 0% and Casp7 inh -4%.
`O=c1c2ccccc2[nH]c(=S)n1C1CCCCC1` gave TSHR ag 3%, GBA mod 14*, HEK293 cAMP ctrl -6%, ERK AVP inh 0%, Caspase-1 inhib -1% and Casp7 inh 0%.
CCOc1ccc(-c2nn3c(-c4ccc(F)cc4)nnc3s2)cc1 was read as GBA mod >77, HEK293 cAMP ctrl 24%, ERK AVP inh -10%, Caspase-1 inhib -1% and Casp7 inh -2%.
Screening COc1ccc(C(C)=O)cc1COC(=O)c1cc(C)oc1C returned TSHR ag inconclusive, GBA mod >77, HEK293 cAMP ctrl 25µM*, ERK AVP inh inconclusive, Caspase-1 inhib -3% and Casp7 inh -2%.
Screening O=C1CCc2cc(OCCCCc3nnnn3C3CCCCC3)ccc2N1 returned TSHR ag 25µM*, HEK293 cAMP ctrl inconclusive, ERK AVP inh -5%, Caspase-1 inhib 7% and Casp7 inh 1%.
`Oc1c(Cl)cc(C(c2cc(Cl)c(O)c(Cl)c2)C(c2cc(Cl)c(O)c(Cl)c2)c2cc(Cl)c(O)c(Cl)c2)cc1Cl` gave TSHR ag 11%[11.4 µM], HEK293 cAMP ctrl -4%[11.4 µM], ERK AVP inh 17%[11.5 µM], Caspase-1 inhib 2%[11.5 µM] and Casp7 inh -6%[11.5 µM].
For CCN(CC)C(c1ccc(C)cc1)c1nnnn1C1CCCCC1 (stereo not given) the results were TSHR ag inconclusive, GBA mod >77, HEK293 cAMP ctrl 16µM*, ERK AVP inh 12%, Caspase-1 inhib 1% and Casp7 inh -1%.
For O=C(CCn1nc(-c2ccccc2)c2ccccc2c1=O)N1CCN(c2ccccc2)CC1 the results were TSHR ag inconclusive, GBA mod >77, HEK293 cAMP ctrl 25µM*, ERK AVP inh inconclusive, Caspase-1 inhib -2% and Casp7 inh -6%.
CCc1c(C)nc(SCC(=O)c2ccc(C)c(C)c2)[nH]c1=O was read as TSHR ag inconclusive, GBA mod inconclusive, HEK293 cAMP ctrl 25µM*, ERK AVP inh -3%, Caspase-1 inhib -3% and Casp7 inh -2%.
Screening COc1ccc(OC)c(C(=O)COC(=O)c2ccccc2O)c1 returned TSHR ag inconclusive, GBA mod >77, HEK293 cAMP ctrl 25µM*, ERK AVP inh -1%, Caspase-1 inhib -3% and Casp7 inh -4%.
For CNc1ncnc2ccc(-c3ccccc3C)cc12 the results were TSHR ag inconclusive, HEK293 cAMP ctrl 2µM*, ERK AVP inh -29%, Caspase-1 inhib -14% and Casp7 inh -1%.
CCN1CCc2c(sc(N)c2C#N)C1 was read as TSHR ag 0%, GBA mod >77, HEK293 cAMP ctrl 10%, ERK AVP inh inconclusive and Casp7 inh inconclusive.
c1ccc(COn2c(-c3ccccc3)nc3c2CCc2nonc2-3)cc1 was read as TSHR ag inconclusive, GBA mod inconclusive, HEK293 cAMP ctrl 25µM*, ERK AVP inh -11%, Caspase-1 inhib -2% and Casp7 inh 0%.
For CC(=O)[C@@]1(O)CC[C@@H]2[C@@H]3CCC4=CC(=O)CC[C@@]4(C)[C@H]3CC[C@]21C the results were TSHR ag -14%, HEK293 cAMP ctrl 1%, ERK AVP inh 1%, Caspase-1 inhib 2% and Casp7 inh 0%.
Cc1cccc(S(=O)(=O)Nc2cccc(-c3cn4ccsc4n3)c2)c1 was read as TSHR ag 23%, HEK293 cAMP ctrl 13%, ERK AVP inh 16%, Caspase-1 inhib -2% and Casp7 inh -20%.
For COc1ccc(CN(C(=O)CNC(=O)c2ccco2)C(C(=O)NC2CCCC2)c2ccco2)cc1 (stereo not given) the results were TSHR ag 10%, GBA mod >77, HEK293 cAMP ctrl 27%, ERK AVP inh -6%, Caspase-1 inhib -1% and Casp7 inh -2%.
CC(C)(C)c1cc(/C=C(\C#N)C(N)=S)cc(C(C)(C)C)c1O was read as TSHR ag inconclusive, HEK293 cAMP ctrl 3.2µM*, ERK AVP inh -9%, Caspase-1 inhib -2% and Casp7 inh -4%.
`CN(C)C(=O)c1ccc(-c2ccc3ncnc(NCc4ccccc4)c3c2)cc1` gave TSHR ag 7%, HEK293 cAMP ctrl 7%, ERK AVP inh 25µM*, Caspase-1 inhib -4% and Casp7 inh -5%.
Clc1ccc(OCc2nn3c(-c4ccco4)nnc3s2)cc1 was read as TSHR ag inconclusive, GBA mod >77, HEK293 cAMP ctrl inconclusive, ERK AVP inh -12%, Caspase-1 inhib -1% and Casp7 inh -4%.
For c1ccc(-c2nnc3sc(-c4csc5c4CCCC5)nn23)cc1 the results were TSHR ag inconclusive, HEK293 cAMP ctrl 25µM*, ERK AVP inh 0%, Caspase-1 inhib -3% and Casp7 inh -5%.
`COc1ccc(CCNc2oc(COc3ccc(Br)cc3)nc2C#N)cc1OC` gave TSHR ag inconclusive, HEK293 cAMP ctrl inconclusive, ERK AVP inh 20µM*, Caspase-1 inhib -4% and Casp7 inh -5%.
Screening O=S(=O)(O)[C@@H](CO)c1ccccc1 (tested in a mixture with another compound) returned TSHR ag 1%[11.4 µM], HEK293 cAMP ctrl 2%[11.4 µM], ERK AVP inh 4%[11.5 µM], Caspase-1 inhib 0%[11.5 µM] and Casp7 inh -1%[11.5 µM].
